Screening results: PubChem, Paczesny and Yang Labs, IUPUI and University of Michigan
The full list was thinned out, with hits kept by preference.
ST2 IL33 inh = inhibitors of human ST2 (IL1RL1) binding to IL-33, primary screen, biochemical, AlphaLISA. Interleukin-1 receptor-like 1 (Homo sapiens), Q01638. AlphaLISA ST2-Fc/biotin-IL-33 interaction, 1 h. inhibition, % for hits at 17 µM. 2.3% of 78,000 active. AID 1259354, 2018; in the data active = inhibition above about 30%
Target sequence (Q01638 whole entry, looked up): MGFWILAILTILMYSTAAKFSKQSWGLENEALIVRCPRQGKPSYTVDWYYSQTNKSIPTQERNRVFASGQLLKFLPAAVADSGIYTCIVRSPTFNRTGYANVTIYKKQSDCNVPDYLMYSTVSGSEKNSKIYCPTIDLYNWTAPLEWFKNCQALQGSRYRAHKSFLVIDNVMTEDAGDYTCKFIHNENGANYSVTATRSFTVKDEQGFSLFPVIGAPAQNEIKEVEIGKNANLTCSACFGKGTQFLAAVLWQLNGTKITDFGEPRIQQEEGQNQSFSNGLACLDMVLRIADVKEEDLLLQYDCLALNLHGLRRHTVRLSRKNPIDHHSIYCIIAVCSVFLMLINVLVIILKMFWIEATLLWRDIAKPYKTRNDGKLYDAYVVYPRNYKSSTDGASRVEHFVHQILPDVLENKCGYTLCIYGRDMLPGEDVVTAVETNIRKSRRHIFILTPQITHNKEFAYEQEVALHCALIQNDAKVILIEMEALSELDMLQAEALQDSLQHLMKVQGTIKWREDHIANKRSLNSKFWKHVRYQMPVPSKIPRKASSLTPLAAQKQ
Numbers without * were called inactive; i = inactive.

SMILES | ST2 IL33 inh
COc1ccc(C2CC(c3ccccc3)=NN2C(=O)c2cc(OC)c(OC)c(OC)c2)cc1 (stereo not drawn) | i
CN1CCC(Cc2noc(-c3cccc(OCC(N)=O)c3)n2)CC1 | i
CCC(CC)C(=O)Nc1ccccc1Br | i
Cc1ccc(N(CC(=O)N2CCCC(O)(CO)CC2)S(C)(=O)=O)cc1 (stereo not drawn) | i
OCCn1c(-c2ccc(F)cc2)csc1=Nc1ccccc1 | 36%*
O=C(c1cccn2c(=O)c3c4c(sc3nc12)CCCC4)N1CCN(c2ccccn2)CC1 | i
O=C(NCc1ccncc1)C(=O)Nc1ccc(Br)cc1F | i
COc1ccc(OC)c(-n2c(=O)[nH]c3cc(C(=O)O)ccc3c2=O)c1 | i
O=C(CN1C(=O)/C(=C\c2cccc(Cl)c2)Sc2ccccc21)NCCN1CCCCCC1 | 43%*
N#CSC(C#N)Cc1cccc([N+](=O)[O-])c1 (stereo not drawn) | 37%*
CN(CCc1ccccn1)C(=O)C1CCC(Cn2c(=O)[nH]c3ccsc3c2=O)CC1 (stereo not drawn) | i
O=C(Nc1cccc(C(=O)c2ccccc2)c1)c1ccc2c(c1)C(=O)N(c1nccs1)C2=O | i
Cn1c(=O)c2c(nc(Cl)n2Cc2cccc(Br)c2)n(C)c1=O | i
N#C/C(=C/C=C/c1ccccc1)c1nc(-c2cccs2)cs1 | 60%*
N#Cc1ccc(Oc2ccc(C(=O)O)cc2)cc1C#N | i
CCCN(CCC)S(=O)(=O)c1cccc2nonc12 | i
COc1cc([N+](=O)[O-])ccc1N1C(=O)c2c(C)nc3ccccc3c2C1=O | i
COC(=O)C1=C(C)N=C2SCCC(=O)N2C1c1cccc(OC(C)=O)c1 (stereo not drawn) | i
Cc1nc(CCC(=O)N2CCOC(c3ccc(Cl)c(Cl)c3)C2)n[nH]1 (stereo not drawn) | i
O=C1CN(c2cc(Cl)cc(Cl)c2)S(=O)(=O)c2ccccc2N1 | i
O=C(Nc1cccc([N+](=O)[O-])c1)c1ccccc1Cl | i
Cc1nn(C(=O)c2cccnc2)c(C)c1Sc1ccc(Br)cc1 | i
Cc1c(Cl)cccc1N=Cc1nc(-c2ccccc2)oc1O | i
OCc1ccc(CN2CC[C@H](c3nnc(-c4ccccc4)o3)C2)o1 | i
O=c1nc(/C=C/c2cc3c(cc2[N+](=O)[O-])OCO3)cc(C(F)(F)F)[nH]1 | i
SMILES | ST2 IL33 inh
CCOC(=O)C1(Cc2ccc(F)cc2)CCCN(C(=O)c2ccc3c(c2)OCO3)C1 (stereo not drawn) | i
CCOc1ccc2c(c1)C(=O)c1cc(OCC)ccc1-2 | 46%*
Cc1ccc(C2c3sc(=O)[nH]c3SC3C4CC([C@@H]23)[C@H]2C(=O)N(CCC(=O)O)C(=O)[C@@H]42)cc1 (stereo partly drawn) | i
COc1ccccc1CN(C(=O)c1ccc(CO)cc1)C1CC1 | i
CCOc1cc(/C=C2\C(=O)NC(=O)N(c3ccccc3)C2=O)ccc1O | i
CC(=O)N(C1=C(N(C)C)C(=O)c2ccccc2C1=O)c1cccc(Cl)c1 | 31%*
CC(C)NC(=O)C1CCN(C2CCN(Cc3cc(Cl)ccc3O)CC2)CC1 | i
Cc1nc2ccccc2c2c1C(=O)N(c1ccc3c(c1)OCO3)C2=O | 51%*
CC1=C(C#N)C(=O)NC(=O)/C1=C\c1ccc(-c2cccc([N+](=O)[O-])c2)o1 | 30%*
N#Cc1nc(COc2ccccc2Cl)oc1NCCCn1ccnc1 | 45%*
COc1cc(NC(=O)c2cc(-c3ccc(Br)cc3)on2)cc(OC)c1OC | i
COc1cc(NC(=O)c2sc3nc(-c4ccc(F)cc4)ccc3c2N)cc(OC)c1OC | i
O=c1oc2cc([N+](=O)[O-])ccc2nc1C=C(O)c1ccco1 | i
Cc1ccc(OCc2cc(=O)n3oc(C)cc3n2)c(NC(=O)COc2ccccc2)c1 | i
O=C(NCc1cccs1)c1ccc(Cl)cc1[N+](=O)[O-] | i
OC1CCN(Cc2ccc(Cl)c(Cl)c2)CC1 | i
O=C(COc1ccccc1)Nc1c(C(=O)Nc2ccc(F)cc2)oc2ccccc12 | i
O=C(NCc1c(F)cccc1F)c1cn(C/C=C/c2ccccc2)nn1 | i
O=C(Nc1nc2ccccc2s1)c1ccccc1F | i
COc1cccc(/C=C2/SC(=Nc3ccccc3)NC2=O)c1OC | i
COc1ccc2oc(=O)c(-c3nc4sc5c(c4c(=O)[nH]3)CCCC5)cc2c1 | i
N#Cc1c(-n2ncnc2-c2cccs2)sc2c1CCCCC2 | 44%*
CCc1ccc(S(=O)(=O)N=C2C=C(Nc3ccccc3OC)C(=O)c3ccccc32)cc1 | 95%*
COc1ccc2cc3cc(C(=O)Nc4ccc(OC)c(Cl)c4)oc3nc2c1 | 31%*
CCOc1cc(C=C2C(=O)OC(C)(C(C)(C)C)OC2=O)cc(I)c1O (stereo not drawn) | i
SMILES | ST2 IL33 inh
O=C(c1ccc2c(=O)n(CCc3ccccc3)c(=O)[nH]c2c1)N1CCOCC1 | i
CC(=O)NS(=O)(=O)c1ccc(NC(=O)CN2C(=O)c3ccccc3C2=O)cc1 | i
O=C(NC1C[C@@H]1c1ccccc1)[C@@H]1CC1c1ccccc1 (stereo partly drawn) | i
CC1=C(C(=O)Nc2ccc(C)cn2)C(c2cccnc2)C2=C(CC(C)(C)CC2=O)N1 (stereo not drawn) | i
CN1CC(n2cnnc2)c2sccc2S1(=O)=O (stereo not drawn) | i
Cc1cccn2c(=O)c3cc(C(=O)Nc4cccc(Cl)c4)n(C)c3nc12 | i
CC(=O)c1ccc(OC(=O)N2CCCCC2)cc1 | i
C=CCOc1ccc(C=Nc2ccc(C(C)C)cc2)c(O)c1 | 41%*
O=C(c1cc(-c2ccc3c(c2)OCO3)on1)N1CCN(C(c2ccccc2)c2ccccc2)CC1 | i
C=CCc1c(C)nc2nc(SCC(=O)Nc3ccc(CC)cc3)nn2c1C | i
O=C(Nc1ccc(I)cc1)c1cccc([N+](=O)[O-])c1 | i
O=C(CN1C(=O)C2CCCCN2C(=O)c2ccccc21)N1CCN(Cc2ccccc2)CC1 (stereo not drawn) | i
COc1ccc(-n2nc(C(=O)N3CCCCC3C)c3c4ccccc4n(C)c3c2=O)cc1Cl (stereo not drawn) | 97%*
CCN(CC)C(=NS(=O)(=O)c1ccc(C)cc1)c1ccc(F)cc1 | i
COc1ccc(-c2nc3s/c(=C\c4ccc(N(C)C)cc4)c(=O)n3n2)cc1 | i
Cc1ccc(N(CC(=O)Nc2ccc(S(=O)(=O)N3CCCCC3)cc2)S(C)(=O)=O)c(C)c1 | i
CCOc1ccc(C(=O)Nc2ccc(Nc3nc(C)cc(Nc4ccc(OC)cc4)n3)cc2)cc1 | 30%*
CC(=O)N1CCn2c3c(c4cc(C5CCCCC5)ccc42)CCCC31 (stereo not drawn) | i
O=C(c1ccc(Cl)cc1)N1CCN(c2ccc([N+](=O)[O-])c3ncccc23)CC1 | i
CCSc1nc(CC(=O)NC2CCCc3ccccc32)cs1 (stereo not drawn) | i
O=C(NCCN1CCOCC1)c1cc(=O)[nH]c2ccc(S(=O)(=O)N3CCCC3)cc12 | i
CCc1c(C)sc2ncnc(NCc3cccnc3N3CCOCC3)c12 | i
